Experimental data published in the supplement of paper PMC10849652.
Targets with a hit are over-represented here; the source holds about 7,900 in all. About 0.6% of all pairs of compound and target were hits. Unmarked numbers belong to inactive results.

Legend:
Experiment in all cases: log2 fold change, soluble protein after heating vs DMSO (PISA); higher = thermal stabilisation; K562 cells, 10 uM, 30 min; active = over 0.2 and 3.5 SD of the protein, either way, in both replicates (recomputed)
[1] = compound: CC1=C(C=C(C=C1)NC(=O)C2=CC(=CC=C2)C(C)(C)C#N)NC3=CC4=C(C=C3)N=CN(C4=O)C
Outline: (§1)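 For each measurement, 10 μM compound was applied for 30 min to K562 cells at 2×10^6 cells/mL. Aliquots were heated for 3 min across 48°C-58°C, pooled, and extracted in PBS with 0.5% NP-40 at 4°C; the supernatant after 21,000xg for 90 min was soluble protein. This was quantified by TMTpro 16plex LC-MS/MS with channel sums equalised, and thermal stability was reported relative to control samples from duplicates, on a log2 fold-change scale.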

[2] = compound: CC1=C(C=C(C=C1)NC(=O)C2=CC(=CC=C2)N(C)C)NC(=O)C3=CC=C(C=C3)O
Outline: as §1

[3] = compound: CC1=CC=C(C=C1)SC2=C3C=C(SC3=CN=C2)C(=O)N
Outline: as §1

[4] = compound: CC1=NC(=CC=C1)C2=C(N=C(N2)C(C)(C)C)C3=CC4=NC=CN=C4C=C3
Outline: as §1

[5] = compound: CCCCN(Cc1ccc(C(=O)NO)cc1)C(=O)Nc1ccccc1 [Nexturastat A]
Outline: as §1

[6] = compound: CCCS(=O)(=O)Nc1ccc(F)c(C(=O)c2c[nH]c3ncc(-c4ccc(Cl)cc4)cc23)c1F [vemurafenib]
Outline: as §1

[7] = compound: CCCS(=O)(=O)Nc1ccc(F)c(C(=O)c2c[nH]c3ncc(Cl)cc23)c1F
Outline: as §1

[8] = compound: CCCc1cc(C)[nH]c(=O)c1CNC(=O)c1cc(-c2ccnc(N3CCN(C)CC3)c2)cc2c1cnn2C(C)C
Outline: as §1

[9] = compound: CCN(CC)Cc1ccc2cc(COC(=O)Nc3ccc(C(=O)NO)cc3)ccc2c1 [givinostat]
Outline: as §1

[10] = compound: CCN(CCCOc1ccc2c(Nc3cc(CC(=O)Nc4cccc(F)c4)[nH]n3)ncnc2c1)CCOP(=O)(O)O [barasertib]
Outline: as §1

Sequence of UniProt O75376 (O75376 whole entry, looked up): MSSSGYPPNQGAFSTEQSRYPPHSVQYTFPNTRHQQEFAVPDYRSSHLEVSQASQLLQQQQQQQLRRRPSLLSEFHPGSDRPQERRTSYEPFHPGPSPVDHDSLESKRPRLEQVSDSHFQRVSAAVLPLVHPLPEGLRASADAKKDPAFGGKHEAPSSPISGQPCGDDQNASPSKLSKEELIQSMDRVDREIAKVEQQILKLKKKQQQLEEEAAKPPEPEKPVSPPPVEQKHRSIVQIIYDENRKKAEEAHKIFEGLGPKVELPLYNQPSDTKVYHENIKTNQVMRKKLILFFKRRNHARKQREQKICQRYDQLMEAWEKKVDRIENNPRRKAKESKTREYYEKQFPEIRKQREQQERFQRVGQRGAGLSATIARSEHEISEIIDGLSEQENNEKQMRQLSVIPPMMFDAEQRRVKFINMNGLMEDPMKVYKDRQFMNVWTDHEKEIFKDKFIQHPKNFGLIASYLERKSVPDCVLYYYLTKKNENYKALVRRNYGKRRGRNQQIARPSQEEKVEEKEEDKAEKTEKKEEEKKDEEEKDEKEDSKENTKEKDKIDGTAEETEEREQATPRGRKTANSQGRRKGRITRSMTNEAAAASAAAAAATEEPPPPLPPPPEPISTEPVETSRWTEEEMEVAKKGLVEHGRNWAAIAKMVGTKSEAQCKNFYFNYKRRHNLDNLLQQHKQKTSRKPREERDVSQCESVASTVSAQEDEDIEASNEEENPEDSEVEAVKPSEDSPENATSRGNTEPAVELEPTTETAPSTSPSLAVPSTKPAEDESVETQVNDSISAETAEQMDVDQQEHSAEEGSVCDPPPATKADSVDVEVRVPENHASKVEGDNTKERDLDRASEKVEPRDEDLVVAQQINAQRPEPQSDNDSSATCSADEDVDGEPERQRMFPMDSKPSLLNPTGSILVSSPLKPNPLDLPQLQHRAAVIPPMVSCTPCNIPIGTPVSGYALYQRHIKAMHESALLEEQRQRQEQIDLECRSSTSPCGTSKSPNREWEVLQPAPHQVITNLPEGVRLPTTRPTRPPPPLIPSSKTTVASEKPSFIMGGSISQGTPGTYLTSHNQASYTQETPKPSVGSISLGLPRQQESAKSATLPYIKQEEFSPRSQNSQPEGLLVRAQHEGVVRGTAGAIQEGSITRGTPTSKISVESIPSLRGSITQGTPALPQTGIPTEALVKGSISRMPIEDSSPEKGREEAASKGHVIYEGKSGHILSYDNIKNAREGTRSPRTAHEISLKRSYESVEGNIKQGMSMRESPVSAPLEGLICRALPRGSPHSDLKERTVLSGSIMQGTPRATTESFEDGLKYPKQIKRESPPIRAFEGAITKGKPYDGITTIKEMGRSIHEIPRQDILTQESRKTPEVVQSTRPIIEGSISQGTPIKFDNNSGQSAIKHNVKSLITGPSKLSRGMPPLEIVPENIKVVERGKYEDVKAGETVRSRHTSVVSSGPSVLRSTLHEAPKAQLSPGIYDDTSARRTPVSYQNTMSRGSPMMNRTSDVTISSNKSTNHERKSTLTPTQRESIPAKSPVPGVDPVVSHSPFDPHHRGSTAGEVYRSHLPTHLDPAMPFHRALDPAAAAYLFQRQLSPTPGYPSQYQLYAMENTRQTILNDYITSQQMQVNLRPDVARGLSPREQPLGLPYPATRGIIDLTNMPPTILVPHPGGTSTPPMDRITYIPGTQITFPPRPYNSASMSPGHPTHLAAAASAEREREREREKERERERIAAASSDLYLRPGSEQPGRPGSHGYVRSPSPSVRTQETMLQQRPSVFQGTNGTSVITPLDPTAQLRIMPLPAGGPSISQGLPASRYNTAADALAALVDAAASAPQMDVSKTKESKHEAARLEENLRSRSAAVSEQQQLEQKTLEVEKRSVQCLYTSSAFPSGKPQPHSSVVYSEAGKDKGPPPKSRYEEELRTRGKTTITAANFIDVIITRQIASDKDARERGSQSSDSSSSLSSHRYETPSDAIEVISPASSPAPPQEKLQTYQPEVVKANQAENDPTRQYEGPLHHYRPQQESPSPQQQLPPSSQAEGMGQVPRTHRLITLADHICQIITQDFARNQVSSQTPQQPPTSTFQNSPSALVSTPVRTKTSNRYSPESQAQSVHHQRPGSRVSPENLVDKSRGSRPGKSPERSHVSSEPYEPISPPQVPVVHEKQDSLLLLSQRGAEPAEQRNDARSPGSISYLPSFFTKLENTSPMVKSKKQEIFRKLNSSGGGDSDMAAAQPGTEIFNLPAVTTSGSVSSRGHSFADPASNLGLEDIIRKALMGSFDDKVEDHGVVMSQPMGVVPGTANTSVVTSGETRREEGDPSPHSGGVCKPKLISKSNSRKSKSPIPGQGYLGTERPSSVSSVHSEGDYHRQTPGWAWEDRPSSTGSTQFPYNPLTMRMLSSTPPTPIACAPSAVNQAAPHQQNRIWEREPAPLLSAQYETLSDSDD
Sequence of UniProt Q9HCD5 (Q9HCD5 whole entry, looked up): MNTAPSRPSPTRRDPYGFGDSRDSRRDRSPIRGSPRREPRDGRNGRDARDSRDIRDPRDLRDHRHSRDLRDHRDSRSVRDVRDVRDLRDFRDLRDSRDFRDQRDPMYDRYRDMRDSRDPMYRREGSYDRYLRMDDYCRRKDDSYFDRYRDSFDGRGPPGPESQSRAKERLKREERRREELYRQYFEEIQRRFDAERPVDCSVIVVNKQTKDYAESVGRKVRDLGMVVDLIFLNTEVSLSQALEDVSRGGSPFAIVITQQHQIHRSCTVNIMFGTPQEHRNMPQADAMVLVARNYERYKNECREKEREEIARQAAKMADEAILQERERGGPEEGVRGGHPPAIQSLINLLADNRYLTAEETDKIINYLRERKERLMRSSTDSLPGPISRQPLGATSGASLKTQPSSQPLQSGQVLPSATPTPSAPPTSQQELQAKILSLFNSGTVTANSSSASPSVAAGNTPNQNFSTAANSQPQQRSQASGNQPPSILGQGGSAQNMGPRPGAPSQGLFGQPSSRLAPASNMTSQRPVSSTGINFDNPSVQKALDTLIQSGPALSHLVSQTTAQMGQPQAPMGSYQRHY
Sequence of UniProt Q13952 (Q13952 whole entry, looked up): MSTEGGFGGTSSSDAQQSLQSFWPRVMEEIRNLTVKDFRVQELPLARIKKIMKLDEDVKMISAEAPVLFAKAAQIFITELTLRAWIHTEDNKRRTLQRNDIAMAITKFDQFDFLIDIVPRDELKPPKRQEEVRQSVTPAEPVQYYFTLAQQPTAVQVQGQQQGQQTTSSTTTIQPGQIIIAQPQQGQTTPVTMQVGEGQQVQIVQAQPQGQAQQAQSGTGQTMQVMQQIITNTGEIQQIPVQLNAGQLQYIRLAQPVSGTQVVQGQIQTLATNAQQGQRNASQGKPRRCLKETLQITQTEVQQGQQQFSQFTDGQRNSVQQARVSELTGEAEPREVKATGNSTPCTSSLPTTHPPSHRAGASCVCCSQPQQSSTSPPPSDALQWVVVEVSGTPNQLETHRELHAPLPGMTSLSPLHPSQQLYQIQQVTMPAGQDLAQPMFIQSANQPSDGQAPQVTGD
Sequence of UniProt P49757 (P49757 whole entry, looked up): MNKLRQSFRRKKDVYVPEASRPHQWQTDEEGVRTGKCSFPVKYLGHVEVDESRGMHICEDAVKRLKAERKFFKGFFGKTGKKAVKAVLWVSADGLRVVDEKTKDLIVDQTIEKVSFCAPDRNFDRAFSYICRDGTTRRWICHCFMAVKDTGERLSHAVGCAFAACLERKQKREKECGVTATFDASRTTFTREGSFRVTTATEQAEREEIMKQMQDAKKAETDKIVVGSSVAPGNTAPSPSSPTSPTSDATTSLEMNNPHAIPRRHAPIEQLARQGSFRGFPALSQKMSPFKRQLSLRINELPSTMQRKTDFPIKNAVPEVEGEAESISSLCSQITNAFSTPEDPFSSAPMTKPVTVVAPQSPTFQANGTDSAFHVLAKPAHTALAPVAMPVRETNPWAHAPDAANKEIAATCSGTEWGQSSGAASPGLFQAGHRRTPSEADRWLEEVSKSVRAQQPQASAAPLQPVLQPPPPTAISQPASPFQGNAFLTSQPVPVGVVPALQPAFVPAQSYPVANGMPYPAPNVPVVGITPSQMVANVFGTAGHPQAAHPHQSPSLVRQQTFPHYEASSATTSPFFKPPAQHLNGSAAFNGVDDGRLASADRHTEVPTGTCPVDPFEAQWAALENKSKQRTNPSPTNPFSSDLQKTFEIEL
Sequence of UniProt O43809 (O43809 whole entry, looked up): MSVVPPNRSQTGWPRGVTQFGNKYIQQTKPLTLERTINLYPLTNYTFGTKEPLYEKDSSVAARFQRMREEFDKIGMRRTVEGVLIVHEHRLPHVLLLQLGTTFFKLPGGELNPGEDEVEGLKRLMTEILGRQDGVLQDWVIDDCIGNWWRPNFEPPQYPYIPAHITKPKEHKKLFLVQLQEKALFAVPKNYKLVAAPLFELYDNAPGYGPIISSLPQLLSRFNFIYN
Sequence of UniProt Q9BUK6 (Q9BUK6 whole entry, looked up): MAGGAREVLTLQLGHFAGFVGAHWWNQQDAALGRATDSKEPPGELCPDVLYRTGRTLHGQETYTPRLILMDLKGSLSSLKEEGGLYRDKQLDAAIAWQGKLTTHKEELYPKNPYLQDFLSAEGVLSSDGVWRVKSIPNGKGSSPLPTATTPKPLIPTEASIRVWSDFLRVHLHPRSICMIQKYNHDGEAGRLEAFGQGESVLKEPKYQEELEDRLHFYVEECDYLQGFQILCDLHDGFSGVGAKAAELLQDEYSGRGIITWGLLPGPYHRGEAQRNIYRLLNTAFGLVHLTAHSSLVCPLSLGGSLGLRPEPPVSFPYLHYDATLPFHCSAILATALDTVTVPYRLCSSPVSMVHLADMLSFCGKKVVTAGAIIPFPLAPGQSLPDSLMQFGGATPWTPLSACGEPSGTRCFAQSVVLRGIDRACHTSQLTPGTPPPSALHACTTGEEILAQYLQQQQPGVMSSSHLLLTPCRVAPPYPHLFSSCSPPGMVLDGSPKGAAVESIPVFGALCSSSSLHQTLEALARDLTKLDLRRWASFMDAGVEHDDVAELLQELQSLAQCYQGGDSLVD
Sequence of UniProt Q9UI09 (Q9UI09 whole entry, looked up): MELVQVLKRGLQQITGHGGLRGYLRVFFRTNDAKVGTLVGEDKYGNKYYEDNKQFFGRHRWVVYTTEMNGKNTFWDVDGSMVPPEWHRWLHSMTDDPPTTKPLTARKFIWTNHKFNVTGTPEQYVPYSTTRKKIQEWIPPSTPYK

| Target | log2 fold change [1] | log2 fold change [2] | log2 fold change [3] | log2 fold change [4] | log2 fold change [5] | log2 fold change [6] | log2 fold change [7] | log2 fold change [8] | log2 fold change [9] | log2 fold change [10] |
| --- | --- | --- | --- | --- | --- | --- | --- | --- | --- | --- |
| NELFA (UniProt Q9H3P2) | -0.02 | -0.124 | 0.011 | 0.092 | -0.104 | 0.06 | 0.097 | 0.024 | 0.079 | 0.212 |
| NUMB (UniProt P49757) | -0.006 | 0.018 | -0.067 | -0.046 | 0.09 | 0.026 | -0.002 | 0.004 | 0.02 | -0.01 |
| ORC3 isoform 2 (UniProt Q9UBD5) | -0.027 | -0.056 | 0.146 | 0.075 | -0.124 | 0.012 | 0.143 | 0.044 | 0.145 | 0.178 |
| NCAPG (UniProt Q9BPX3) | 0.086 | -0.074 | 0.027 | 0.038 | 0.011 | 0.056 | 0.091 | 0.064 | 0.081 | 0.064 |
| NUDT21 (UniProt O43809) | 0.052 | 0.077 | -0.007 | 0.019 | 0 | 0.02 | -0.053 | -0.013 | -0.033 | -0.023 |
| MXRA7 (UniProt P84157) | -0.181 | -0.015 | 0.038 | 0.011 | -0.002 | 0.041 | -0.032 | -0.078 | 0.011 | 0.048 |
| NCOR1 (UniProt O75376) | -0.035 | -0.075 | -0.195 | 0.101 | -0.079 | 0.01 | -0.149 | -0.079 | 0.014 | -0.094 |
| NDUFS8 (UniProt O00217) | 0.02 | 0 | 0.03 | 0.018 | -0.136 | 0.02 | -0.006 | -0.092 | -0.014 | -0.004 |
| NUDT7 (UniProt P0C024) | 0.016 | -0.021 | – | 0.197 | 0.014 | – | – | – | 0.017 | 0.666 (active) |
| MYLK (UniProt Q15746) | 0.832 (active) | 0.108 | -0.013 | 0.202 | – | 0.081 | -0.01 | -0.154 | -0.132 | 0.032 |
| PAK1 isoform 2 (UniProt Q13153) | 0.035 | -0.072 | 0.114 | 0.003 | -0.01 | 0.019 | -0.036 | -0.075 | -0.054 | -0.001 |
| MPHOSPH10 (UniProt O00566) | 0.052 | -0.01 | -0.031 | -0.079 | 0.098 | -0.041 | 0.009 | 0.047 | 0.087 | -0.107 |
| NCOA7 (UniProt Q8NI08) | 0.068 | -0.045 | 0.015 | 0.016 | 0.012 | 0.008 | -0.005 | 0.024 | 0.045 | 0.009 |
| PAFAH2 (UniProt Q99487) | -0.09 | 0.006 | 0.019 | -0.038 | – | 0.093 | -0.015 | – | 0.059 | -0.044 |
| MYSM1 (UniProt Q5VVJ2) | 0.067 | -0.298 | – | 0.006 | – | – | – | – | – | -0.114 |
| NECTIN2 isoform 2 (UniProt Q92692) | -0.037 | 0.011 | – | -0.104 | 0.17 | 0.033 | – | -0.028 | 0.054 | 0.005 |
| MRPL34 (UniProt Q9BQ48) | -0.022 | -0.01 | 0.019 | -0.052 | 0.259 | -0.062 | 0.051 | 0.066 | -0.021 | 0.022 |

| Target | log2 fold change [1] | log2 fold change [2] | log2 fold change [3] | log2 fold change [4] | log2 fold change [5] | log2 fold change [6] | log2 fold change [7] | log2 fold change [8] | log2 fold change [9] | log2 fold change [10] |
| --- | --- | --- | --- | --- | --- | --- | --- | --- | --- | --- |
| NDUFA12 (UniProt Q9UI09) | 0.022 | -0.1 | 0.014 | -0.028 | -0.027 | 0.039 | 0.03 | -0.044 | 0.114 | 0.056 |
| NA isoform 3 (UniProt Q4G0T1) | -0.007 | 0.035 | 0.008 | -0.057 | – | 0.005 | -0.077 | -0.012 | -0.009 | 0.179 |
| OPHN1 (UniProt O60890) | -0.146 | -0.029 | – | 0.218 | -0.12 | – | – | -0.018 | 0.049 | -0.037 |
| MTHFD1, A0A384N5Y3 | 0.036 | -0.107 | -0.055 | – | 0.013 | 0.088 | 0.058 | -0.035 | – | 0.044 |
| NBN (UniProt O60934) | 0.017 | -0.008 | -0.01 | 0.014 | -0.03 | 0.081 | 0.047 | 0.04 | 0.054 | 0.022 |
| OSBPL3 (UniProt Q9H4L5) | 0.35 | 0.04 | 0.006 | -0.062 | 0.471 | -0.267 | -0.09 | – | -0.204 | – |
| MLX (UniProt Q9UH92) | 0.035 | -0.027 | 0.082 | 0 | 0.009 | – | 0.008 | 0.071 | 0.047 | 0.117 |
| MRPS25 (UniProt P82663) | 0.033 | -0.009 | 0.085 | 0.078 | 0.012 | -0.089 | 0.078 | -0.082 | 0.049 | -0.02 |
| NEDD4L (UniProt Q96PU5) | 0.015 | -0.138 | -0.046 | 0.01 | -0.059 | 0.049 | 0.019 | 0.013 | 0.056 | -0.021 |
| NOL7 (UniProt Q9UMY1) | -0.06 | -0.055 | -0.048 | -0.193 | 0.214 | -0.14 | -0.121 | 0.088 | 0.031 | -0.092 |
| NA, A0A2R8Y3M9 | -0.126 | 0.546 | 0.225 | 0.178 | – | – | -0.086 | – | – | -0.138 |
| NFYC (UniProt Q13952) | 0.005 | 0.011 | -0.061 | 0.019 | -0.087 | -0.006 | -0.001 | -0.031 | 0.001 | 0.028 |
| NPM3 (UniProt O75607) | 0.003 | -0.004 | -0.005 | -0.056 | – | -0.04 | 0.041 | -0.015 | 0.019 | -0.083 |
| NCOA5 (UniProt Q9HCD5) | 0.076 | 0.134 | 0.099 | -0.315 | – | – | -0.096 | – | 0.08 | – |
| MSTO1 (UniProt Q9BUK6) | -0.032 | -0.052 | -0.02 | 0.024 | -0.118 | 0.052 | 0.018 | -0.012 | 0.011 | 0.037 |
| MUL1 (UniProt Q969V5) | -0.061 | -0.015 | 0.01 | -0.004 | -0.022 | -0.039 | 0.024 | 0.11 | 0.005 | 0.005 |
